# Screening data (PubChem BioAssay)
# Shown are actives, neighbours in structure and some others; about 19% of the full set was active somewhere.
# IL1B secr inh: inhibitors of inflammasome signaling (IL-1 beta secretion) | 360,000 tested, 4.7% active | THP-1 LPS/ATP IL-1B secretion, AlphaLISA, 16 h; stronger effect = lower value | activity change, % at 57.5 µM; in the data active means activity change below about -50%; inconclusive means mostly about -30% to -49%
#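 Secreted IL-1B measured by AlphaLISA bead assay after 16 h compound exposure of THP-1 cells; compounds (final up to 57.5 uM) added 1 h before LPS (250 ng/mL) and ATP (1.25 mM) stimulation; lower signal means less secretion.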
# HT1080NT lethal: kills 2HG-producing HT-1080-NT fibrosarcoma cells; HT-1080-NT fibrosarcoma viability, CellTiter-Glo ATP luminescence, 48 h; Potency, µM (top dose mostly 46.1 µM), without a hit: at the top dose activity, negative = less viability, hits mostly cytotoxic; 360,000 tested, 1.6% active;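 further: NT is the 2HG producing partner of a matched IDH1 knockdown line; potency means the concentration at half of the fitted maximal effect; 0% = DMSO-treated cells and -100% = media-only wells without cells; nearly all actives have a fitted effect of over 55% in size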
#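 Viability by CellTiter-Glo luminescence after 48 h compound exposure at 37C of HT-1080-NT cells (750/well, RPMI, 5% FBS). % activity scaled between DMSO wells and medium-only wells, then curve-fitted and categorized by curve class.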
# DT40 TDP1 CPT: DT40-hTDP1 cell growth loss with CPT. chicken DT40 Tdp1-/-;hTDP1 cells + 20 nM CPT, ATP luminescence, 48 h. Potency, µM (titrated, usually from 46.2 µM), for the others: top-dose activity change, negative = growth inhibition, actives largely listed as inhibitors. 420,000 tested, 12% active; further: potency means the concentration at half of the fitted maximal effect; nearly all actives have a fitted effect of over 55% in size
#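 Cell growth measured by CellTiter-Glo luminescence after a minimum 48 h, 37 C compound exposure with 20 nM CPT in Tdp1-knockout DT40 cells stably expressing hTDP1, seeded 400/well; qHTS titration format.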
# DT40 TDP1 no CPT: qHTS for Inhibitors of human tyrosyl-DNA phosphodiesterase 1 (TDP1): qHTS in cells in absence of CPT. DT40 Tdp1-/- hTDP1 cells, no CPT, ATP luminescence, 48 h. 420,000 tested, 15% active. Potency, µM (top dose mostly 46.2 µM), for inactives: top-dose activity change, negative = growth inhibition, hits mostly inhibitors; further: potency means the concentration at half of the fitted maximal effect; nearly all actives have a fitted effect of over 55% in size
#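 Luminescent ATP content (CellTiter-Glo) served as the growth readout. Knockout chicken DT40 cells expressing human TDP1 were exposed to compounds without camptothecin for a minimum 48 hr at 37 °C.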
# HT1080 IDH1KD tx: kills HT-1080 cells with IDH1 knockdown. HT-1080 IDH1 knockdown viability, ATP luminescence, 48 h. 360,000 tested, 2% active. Potency, µM (highest dose often 46.1 µM), without a hit: top-dose activity, negative = toxicity, usual class: cytotoxic. AID 686971;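 further: potency means the concentration at half of the fitted maximal effect; 0% = DMSO wells and -100% = cell-free medium wells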
#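 % activity derives from luminescence (CellTiter-Glo), normalised to DMSO and no-cell wells. HT-1080-IDH1KD cells, 750/well, had 48 h compound exposure at 37 °C.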
# The depositor's hits bear a star; ? = inconclusive; / = no result shown; [ ] = another dose, or the depositor's remark. Unless noted, the call rests on the fitted dose curve; in most records, active means well fitted curve in the direction sought with a large enough effect; inconclusive means small, poorly fitted or top-dose-only effect, or another doubt; inactive means no such curve, though single readings can be large; an effect the other way counts as inactive or inconclusive. Unless noted, on the % scale 0 is the no-effect control and ±100 the full control effect.
SMILES,IL1B secr inh,HT1080NT lethal,DT40 TDP1 CPT,DT40 TDP1 no CPT,HT1080 IDH1KD tx
COc1ccc(/C=N/Nc2ccccn2)cc1OC,-15,5%,?,16µM*,11%
CCn1c(=O)c2cc(C(=O)Nc3cc(C)on3)sc2c2ccccc21,?,15%,11%,?,12%
Cc1ccc(S(=O)(=O)NCC(c2ccc3c(c2)OCO3)N2CCN(c3ccccc3)CC2)cc1 (stereo not drawn),-8,-4%,?,?,-7%
CC(C)(C)c1ccc(C(=O)/C=C2\NC(=O)CS2)cc1,-23,-20%,15µM*,18µM*,-21%
COc1ccc(-c2nc3c4ccccc4ccn3c2Cc2cccc(F)c2)cc1OC,-24,23µM*,?,?,?
CSc1nc(C)cc(OCCNS(=O)(=O)c2cc(C)ccc2C)n1,12,-5%,-9%,-16%,-1%
CCOC(=O)C1CCCN(S(=O)(=O)c2ccc3c(c2)CC(C)N3C(=O)C2CC2)C1 (stereo not drawn),-13,-5%,18µM*,-19%,-27%
COc1ccc(CN2C(=O)/C(=C/c3ccncc3)SC2=S)cc1,-82*,?,23µM*,9.2µM*,?
CC(=O)Nc1nnc(CSCc2ccccc2F)s1,13,-5%,-22%,-26%,0%
NNC(=O)c1ccc(COc2ccc3c(c2)CCC3)o1,9,-8%,6%,12%,?
CC(C)CN(C(=O)CN(C)CC(=O)Nc1ccc(Cl)c(C(F)(F)F)c1)c1c(N)n(CC(C)C)c(=O)[nH]c1=O,-66*,-8%,?,18µM*,-8%
N#C/C(=N\Nc1cccc2ccccc12)c1nnc2n1CCCCC2,27,-15%,?,33µM*,-4%
Cc1cccc(N2CCN(CC(=O)Nc3ccc(S(=O)(=O)N4CCOCC4)cc3)CC2)c1C,-6,-6%,15µM*,9.2µM*,-30%
Cc1nc(NCc2cccnc2)c2c3c(sc2n1)CC(C)CC3 (stereo not drawn),-4,-3%,?,?,-2%
Cc1ccccc1-c1cc(NCCN2CCOCC2)ncn1,/,/,12%,1%,/
CC(=O)c1ccc(C(=O)N2CCc3c(cnc(C)c3CNC(=O)c3ccc4c(c3)OCO4)C2)s1,/,/,1%[9.04 µM],-29%,/
COc1ccc(-n2nnnc2C(c2cc3ccccc3o2)N2CCN(C/C=C/c3ccccc3)CC2)cc1 (stereo not drawn),-16,-16%,23µM*,15µM*,-12%
Cc1cc(C)cc(N(CC(=O)NCCSc2ccccn2)S(=O)(=O)c2ccccc2)c1,-12,-10%,?,26µM*,1%
O=C(CNC(=O)c1ccccc1)N/N=C/c1ccc([N+](=O)[O-])o1,17,-26%,9.2µM*,23µM*,?
CCc1ccc(OCC(=O)N(Cc2ccc(C)cc2)Cc2ccco2)cc1,/,/,?,21µM*,/
CN(C)c1ccc(NS(=O)(=O)c2cccc(Cl)c2)cc1,-9,-1%,-16%,10µM*,-4%
Cc1ccc2nc(-c3ccc(C#N)cc3)c(Cc3ccccc3)n2c1,?,2%,?,?,1%
Nc1c(C(=O)N/N=C/c2cccnc2)oc2nc(-c3ccccc3)cc(-c3ccco3)c12,/,-5%,?,15µM*,-25%
Cc1ccc(CC2S/C(=N/c3ccccn3)NC2=O)cc1 (stereo not drawn),14,-17%,6%,-15%,-10%
COc1ccc(NS(=O)(=O)c2cccc(NC(=O)c3ccccn3)c2)cc1,-6,-28%,21µM*,?,-29%
SMILES,IL1B secr inh,HT1080NT lethal,DT40 TDP1 CPT,DT40 TDP1 no CPT,HT1080 IDH1KD tx
CCOc1ccc(S(=O)(=O)NCCc2sc3nc(-c4ccc(F)cc4)nn3c2C)cc1,/,/,?,15µM*,/
Cc1ccc(S(=O)(=O)N(C)c2ccc(C(=O)NCC(c3ccco3)N3CCCC3)cc2)cc1 (stereo not drawn),-17,0%,?,16µM*,-9%
CN(c1ccc(C(=O)N2CCN(Cc3ccccc3)CC2)cc1)S(=O)(=O)c1ccccc1,?,-16%,-28%,15µM*,-11%
O=C1CN(C(=O)c2ccc(Br)o2)C(c2ccc(F)cc2)c2cc(Cl)ccc2N1 (stereo not drawn),-6,?,16µM*,?,?
Cc1ccccc1Cn1c(=O)n(Cc2ccco2)c(=O)c2ccccc21,0,-13%,15µM*,?,0%[9.24 µM]
Cc1cccc(CSC2=NCCN2C(=O)c2ccc(S(=O)(=O)N(C)C)cc2)c1,-1,-12%,?,23µM*,-1%
CCOc1cc(/C=C2\CN(CC)C/C(=C\c3ccc(O)c(OCC)c3)C2=O)ccc1O,-104*,2.6µM*,5.2µM*,4.1µM*,2.9µM*
Cc1ncc2c(c1CNS(=O)(=O)N(C)C)CCN(C(=O)/C=C/c1ccccc1Cl)C2,/,/,6%[9.04 µM],?,/
COc1ccccc1CNC(=O)CCCn1nc(C)n2ccnc2c1=O,-9,-3%,0%,-15%,5%
Cc1cc(=O)oc(C)c1C(=O)NCCN1CCOCC1,19,-15%,2%,-36%,2%
CCCN(CC(=O)Nc1ccccc1OC)C(=O)c1ccc2[nH]c3c(c2c1)CC(C)CC3 (stereo not drawn),-59*,-2%,?,?,-21%
COc1ccc(-n2c(=O)c3ccccc3n(Cc3ccccc3C)c2=O)c(OC)c1,/,/,21µM*,?,/
COc1cc(OC)cc(-c2c(-c3cccs3)c3cc(-c4cnc(OC)nc4)ccc3n2C)c1,1,-1%,?,15µM*,-2%
NNC(=O)c1oc2nc(-c3ccc(Cl)cc3)cc(-c3ccccc3)c2c1N,-82*,-21%,?,-29%,?
O=C1c2ccccc2C2=Nc3ccccc3SC(c3ccc(Cl)cc3)C12 (stereo not drawn),-4,?,?,?,?
COC(=O)/C(=C/c1cccnc1)NC(=O)c1ccccc1,0,-3%,7%,-5%,3%
O=S(=O)(NCCc1nnc2ccc(SCc3cccnc3)nn12)c1ccccc1,-7,1%,-12%,-10%,1%
CCOC(=O)c1c(S(=O)(=O)N2CCC(C(=O)N3CCN(c4ccccc4F)CC3)CC2)c(C)n(C)c1C,/,/,?,-25%,/
COc1ccc(/C=C2\SC(=S)N(CCC(=O)NCCCn3ccnc3)C2=O)cc1,-27,3%,?,16µM*,2%
Fc1ccc(-c2nc3ccc(Br)cn3c2Cc2ccsc2)cc1,65,-16%,?,?,-4%
CCCOc1ccc(CNC(=O)Cn2cc3c(n2)-c2c(oc(C(=O)N4CCOCC4)c2C)CC3)cc1,/,/,?,23µM*,/
